Bioassay records: PubChem BioAssay, several laboratories
TcdB inh: TcdB glycohydrolase inhibitors, primary screen, biochemical, single point, plate reader | 350,000 tested, 0.24% active | inhibition, % at 9.99 µM | Toxin B (Clostridioides difficile), P18177 | AID 652162, 2013 | TcdB glycohydrolase enzymatic assay; in the data active means inhibition above about 10%
ugtP null kill: growth inhibition of ugtP-null S. aureus, primary screen, RN4220 ugtP deletion, OD600 | 16 h | growth inhibition, % (no concentration beside the values) | 330,000 tested, 0.54% active; in the data active means growth inhibition above about 68%
PfHsp40 rescue: rescue of yeast from PfHsp40 toxicity, primary screen, S. cerevisiae, ATP luminescence | AID 504582, 2011 | growth rescue, % at 12.5 µM | S. cerevisiae expressing PfHsp40, growth rescue | 340,000 tested, 0.68% active; in the data active means growth rescue above about 28%, passing the limit was not always enough;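 further: yeast W303a lacking pdr1 and pdr3 grown in galactose medium; growth measured after three days at 30 °C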
MazF activator: activators of E. coli MazEF toxin-antitoxin RNase, primary screen, biochemical, fluorescence, uHTS. 350,000 tested, 0.32% active. activation, % at 20 µM. Endoribonuclease toxin MazF (Escherichia coli (strain K12)), P0AE70. FAM/BHQ RNA-DNA oligo cleavage fluorescence, 5 h; in the data active means activation above about 50%
Target sequence (P0AE70 whole entry, looked up): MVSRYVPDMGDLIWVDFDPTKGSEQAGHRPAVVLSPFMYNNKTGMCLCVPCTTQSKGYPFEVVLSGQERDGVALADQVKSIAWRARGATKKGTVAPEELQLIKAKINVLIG
RN4220 kill: growth inhibition of S. aureus RN4220, primary screen, OD600 | 330,000 tested, 0.33% active | inhibition, % (concentration not given with the values) | 16 h; in the data active means inhibition above about 85%
Mtb hypoxia rep: PubChem AID 1159583; 300,000 tested, 0.1% active; M. tuberculosis hypoxia-regulated fluorescent reporter, fluorescence; fluorescence inhibition, % (concentration not given with the values); in the data active means fluorescence inhibition mostly above about 23%, no sharp cut-off; inactive means mostly below about 17%
Hits are given with their value; . = inactive; ? = inconclusive; / = no result shown; + = active, no number. Only some compounds are listed: those with a hit (about 1.3% of all), similar ones and a draw of the others.

SMILES	TcdB inh	ugtP null kill	PfHsp40 rescue	MazF activator	RN4220 kill	Mtb hypoxia rep
Cc1csc2nc(O)c(C(=O)NCCCc3ccccc3)c(=O)n12	.	.	289	.	.	.
Cc1ccc(C(=O)NNC2=Nc3cccc4cccc2c34)cc1	/	.	.	86	.	.
CC1=C(C(=O)OCC2CCCO2)C(c2coc3ccccc3c2=O)C2=C(CCCC2=O)N1 (configuration not stated)	13	.	.	.	.	.
Cc1cccc(C)c1OC(=O)C(c1ccccc1)c1ccccc1	.	96	.	.	.	.
CCN(CC)C(=O)C=Cc1ccccc1	/	.	/	/	.	.
Cc1cccc(C)c1NS(=O)(=O)c1ccc(-c2cnc(C3CC3)o2)cc1	.	.	283	.	.	.
Oc1c(Cl)cc(Cl)c2cccnc12	.	.	.	.	.	.
CC(=O)NC(CSC(CC(=O)c1ccco1)c1ccc(C)cc1)C(=O)O (configuration not stated)	.	.	.	249	.	.
CC(=O)c1c(C)[nH]c(C(=O)Nc2nc(-c3ccc(-c4ccccc4)cc3)cs2)c1C	.	.	.	.	.	.
Clc1ccc(-c2nnc(SCc3nc4ccccc4[nH]3)o2)c(Cl)c1	/	.	.	70	.	.
COc1cccc(NC=C2C(=O)OC(C)(C)OC2=O)c1	/	.	.	.	.	.
COc1ccc(S(=O)(=O)N(CC(=O)N/N=C/c2cccs2)c2cc(C)cc(C)c2)cc1OC	.	/	48	.	/	/
Nc1ncnc2c1ncn2[C@@H]1O[C@H](CO)[C@@H](O)[C@H]1O	.	/	.	.	/	/
CCc1ccc2oc(-c3cc(N)ccc3O)nc2c1	/	.	.	.	.	.
CCCNC(=O)N(C)C[C@@H]1Oc2ncc(C#C[C@@H](C)O)cc2C(=O)N([C@@H](C)CO)C[C@H]1C	.	/	/	/	/	/
Cc1ccc(O)c(C(=O)CC(=O)c2cccc(F)c2)c1	/	100	?	.	.	/
COc1ccccc1-c1cn(CC[C@@H]2CC[C@@H](NC(=O)C3CCOCC3)[C@@H](CO)O2)nn1	.	/	/	/	/	/
O=C(CN1CC(=O)Nc2ccccc21)Nc1ccc(F)c(F)c1	.	.	43	.	.	.
Cc1cccc(C=NNC(=O)c2ccc(NC(=O)c3ccccc3Cl)cc2)n1	/	.	/	/	.	.
C[C@@H]1CN([C@H](C)CO)S(=O)(=O)c2ccc(-c3ccccc3)cc2O[C@@H]1CN(C)Cc1ccncc1	.	/	/	/	/	/
COc1cc(C=NN=C(N)c2nonc2N)ccc1O	/	.	/	/	.	.
COc1ccc(OC)c(C=NNC(=O)CSc2cc(C)nc3c(OC)cccc23)c1	/	.	/	/	.	.
COc1ccccc1-c1ccc([C@H]2[C@@H](CO)N(C(=O)NC3CCCC3)[C@H]2C#N)cc1	.	/	/	/	/	/
Cc1sc2nc(SCC(=O)NCc3ccco3)n(C)c(=O)c2c1C	/	.	.	.	.	.
C[C@H]1CN([C@@H](C)CO)C(=O)Cc2cc(NS(=O)(=O)c3ccc(F)cc3)ccc2O[C@@H]1CN(C)Cc1ccc(Oc2ccccc2)cc1	.	/	/	/	/	/
SMILES	TcdB inh	ugtP null kill	PfHsp40 rescue	MazF activator	RN4220 kill	Mtb hypoxia rep
O=C1CCCC2=C1Sc1ccccc1N2	10	/	.	.	/	/
COc1cc(S(=O)(=O)NC2CCCCC2)ccc1F	/	.	.	.	.	.
CC[C@]12C(=O)N(C)CC(C3C(=O)N(Cc4ccccc4)C(=O)C31)N2C(=O)c1ccc(C(C)(C)C)cc1 (some centres not stated)	/	.	/	/	.	.
COc1ccc(Oc2coc3cc(OC(=O)/C=C/c4ccc(F)cc4)ccc3c2=O)cc1	.	.	.	.	.	.
COc1ccc(O)c(C=Nc2cc(NC(C)=O)c(Cl)cc2Cl)c1	.	.	.	.	.	.
CCN(CC(O)Cn1c2ccccc2c2ccccc21)S(=O)(=O)c1ccc(C)cc1 (configuration not stated)	/	.	.	.	.	.
O=C(CC(=O)c1cc(Cl)ccc1O)c1ccccc1	.	100	.	.	100	.
O=C(CSc1nccn(-c2ccc(F)c(F)c2)c1=O)NC1CCCC1	.	.	.	.	.	.
CCN(CC)c1ccc2cc(-c3nnc(-c4ccccc4)o3)c(=O)oc2c1	/	.	.	900	.	/
COc1cccc(Nc2nc(-c3ccccc3)nc3ccccc23)c1	.	91	38	.	.	.
O=C(NCCCNc1ccc(C(F)(F)F)cc1[N+](=O)[O-])c1ccc(F)cc1	.	.	.	62	.	.
CCC(/C=C1\Sc2ccc(OC)cc2N1CC)=C\c1sc2ccc(OC)cc2[n+]1CCCS(=O)(=O)[O-]	.	.	.	.	.	68
COc1ccc(-c2nc(=S)[nH][nH]2)cc1OC	.	.	.	.	.	.
Cc1cc(/C=N/n2cnnc2)c(C)n1-c1ccc(OCc2ccc(F)cc2)cc1	/	/	103.4	.	/	/
Cc1ccc(-n2[nH]c(C)c(/C=N/NC(=O)c3ccc(O)cc3O)c2=O)cc1	/	/	76	.	/	/
CCOc1ccc(Cn2cc(F)c(=O)[nH]c2=O)cc1	.	.	.	.	.	.
O=C(Nc1ccc(OC(F)(F)F)cc1)Nc1cccc([N+](=O)[O-])c1	/	100	.	.	100	.
CC(=NNc1ccc(C(F)(F)F)cc1[N+](=O)[O-])C1CC1	/	.	/	/	.	.
COc1cc2c(cc1N)-c1ccc(N)cc1C2=O	20	/	/	.	/	/
COc1cc2c(cc1/C=C/[N+](=O)[O-])OCO2	.	.	242	.	.	.
CNC[C@H]1Oc2cc(C#CC3(O)CCCC3)ccc2S(=O)(=O)N([C@H](C)CO)C[C@H]1C	.	/	/	/	/	/
Cc1cnc(C(=O)OCC(=O)Nc2cccc3ccccc23)cn1	.	.	.	.	.	26
CN(C)C1C(=O)C(C(N)=O)=C(O)[C@@]2(O)C(=O)C3=C(O)c4c(O)cccc4[C@@](C)(O)C3C(O)C12 (some centres not stated)	/	99	/	/	100	/
Cc1cccc(NC(=O)NCc2ccc3[nH]c(C)cc3c2)c1	.	.	.	.	.	.
Cc1ccc(OCC(=O)N/N=C\c2c(C)[nH]n(-c3ccccc3)c2=O)c([N+](=O)[O-])c1	.	/	155	.	/	/
O=C(NC(=S)Nc1ccc(Cl)cc1)c1ccccc1	.	.	.	.	.	.
Cc1cc(C)c(NC(=O)CSc2ccc(-c3ccccn3)nn2)c(C)c1	.	.	.	.	.	.
CCCc1cc(-n2ccnc2)n2c(nc3ccccc32)c1C#N	/	.	.	82.1	.	/
